Test systems include HCT-15 colon; HT29 colon; SNB-75 CNS; SNB-19 CNS; U251 CNS; PC-3 prostate; SK-MEL-5 melanoma; UACC-62 melanoma; LOX IMVI melanoma; SK-MEL-28 melanoma; SK-MEL-2 melanoma; SN12C renal; UO-31 renal; TK-10 renal; ACHN renal; CAKI-1 renal; CCRF-CEM leukemia; MOLT-4 leukemia; A498 renal.
Common to all, as to assay: NCI-60 one-dose screen, 48 h (100 = growth as untreated, 0 = no growth, -100 = all killed)
What all share (conditions): 10 µM unless noted

In PubChem BioAssay (NCI) one finds growth data, which are given here for eleven compounds.

This is part of a sample that, as a whole, favours compounds with a hit. Of some 83,000 tested, about 20% had one in any assay.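 Interpretation: 100, growth as untreated; towards 0, rising growth inhibition; 0, no net growth; 0 to -100, cell death. Compounds scoring below 10 were considered active.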 Values without a mark were called inactive. Activity calls are given as the source filed them.

With `COc1ccc(C2CC(c3cccs3)=NN2c2ccc(S(=O)(=O)NC(=O)Nc3ccc(C)cc3)cc2)cc1` (stereo not drawn), the growth was 99.3% in the assay on HCT-15 colon; 128% in the assay on HT29 colon; 93.7% in the assay with SNB-75 CNS; 108% in the assay on SNB-19 CNS; 94.1% with U251 CNS; 86.3% in the assay with PC-3 prostate. Besides, the growth in the assay on SK-MEL-5 melanoma was 61.4%; in the assay with UACC-62 melanoma it was 38.1%; in the assay on LOX IMVI melanoma, 99.7%; in the assay with SK-MEL-28 melanoma, 47.8%; in the assay with SK-MEL-2 melanoma, 60.9%; in the assay on SN12C renal it was 111%. Also, the growth in the assay with UO-31 renal was 85.7%; with TK-10 renal, 96.8%; in the assay with ACHN renal it was 96.6%; with CAKI-1 renal, 95.8%; in the assay with CCRF-CEM leukemia, 87.9%; in the assay on MOLT-4 leukemia, 94.4%.

As to `O=C(NNC(=S)Nc1ccccc1)c1ccccn1`, the growth with HCT-15 colon was 22.8%; in the assay with HT29 colon, 57.2%; with SNB-75 CNS, 67.5%; in the assay on SNB-19 CNS it was 52.2%; with U251 CNS it was 20.4%; in the assay with PC-3 prostate it was 34.4%. For the same compound, the growth is 13.8% in the assay with SK-MEL-5 melanoma; 5% (active) in the assay on UACC-62 melanoma; 25.9% in the assay with LOX IMVI melanoma; 46% in the assay on SK-MEL-28 melanoma; 85.6% in the assay on SK-MEL-2 melanoma; 43.7% with SN12C renal. Besides, the growth with UO-31 renal is 19.8%; with TK-10 renal, 50.2%; in the assay on ACHN renal, 16.4%; with CAKI-1 renal it was 5.93% (active); in the assay with CCRF-CEM leukemia, 18.8%; with MOLT-4 leukemia it was 13.8%.

In the case of `Cc1cc(N/C=c2\sc3ncnn3c2=O)no1`, the growth in the assay with HCT-15 colon was 94.6%; in the assay with HT29 colon it was 102%; with SNB-75 CNS it was 91.3%; in the assay with SNB-19 CNS it was 95.2%; in the assay on U251 CNS it was 105%; with PC-3 prostate, 97.7%. In addition, the growth in the assay with SK-MEL-5 melanoma is 99.2%; with UACC-62 melanoma, 94%; in the assay with LOX IMVI melanoma, 97.3%; in the assay on SK-MEL-28 melanoma, 104%; in the assay with SK-MEL-2 melanoma, 101%; in the assay with SN12C renal, 95.5%. Further, the growth is 91.5% with UO-31 renal; 109% in the assay on TK-10 renal; 106% in the assay with ACHN renal; 101% with CAKI-1 renal; 123% in the assay on CCRF-CEM leukemia; 104% with MOLT-4 leukemia.

With `CC(C)(C)OC(=O)N[C@@H](Cc1ccccc1)C(=O)N(Cc1ccccc1)C1(C(=O)NCc2ccccc2)CCN(Cc2ccccc2)CC1`, the growth in the assay on HCT-15 colon was 36.1%; with HT29 colon, 23.9%; in the assay on SNB-75 CNS, 44.9%; in the assay on SNB-19 CNS, 31.6%; in the assay on U251 CNS, 33.8%; with PC-3 prostate, 1.58% (active). The growth was 24.3% in the assay on SK-MEL-5 melanoma; 26% with UACC-62 melanoma; 39% with LOX IMVI melanoma; 69.9% with SK-MEL-28 melanoma; 55.9% with SK-MEL-2 melanoma; 19.3% with SN12C renal. Also, the growth in the assay on UO-31 renal was 15.5%; in the assay with TK-10 renal, 62.3%; with ACHN renal, 40.8%; in the assay on A498 renal it was 8.13% (active); in the assay with CCRF-CEM leukemia, 33.9%; in the assay on MOLT-4 leukemia it was 7.74% (active).

`O=S(=O)(NCCCNc1nccc(-c2c(-c3ccc(O)cc3)nc3sccn23)n1)c1ccc(F)cc1`: the growth is 10% (active) with HCT-15 colon; 7.73% (active) in the assay on HT29 colon; 17.8% in the assay with SNB-75 CNS; 35.1% in the assay on SNB-19 CNS; 11.1% in the assay with U251 CNS; 19.3% in the assay with PC-3 prostate. Also, the growth is -85.1% (active) in the assay on SK-MEL-5 melanoma; -1.06% (active) in the assay on UACC-62 melanoma; -29.4% (active) in the assay on LOX IMVI melanoma; -6.84% (active) in the assay with SK-MEL-28 melanoma; -42.5% (active) in the assay on SK-MEL-2 melanoma; 10% in the assay with SN12C renal. Further, the growth in the assay with UO-31 renal was 9.16% (active); in the assay on TK-10 renal, 26.6%; in the assay with ACHN renal it was -5.95% (active); in the assay with CAKI-1 renal, 11.6%; in the assay on CCRF-CEM leukemia, 8.07% (active); in the assay with MOLT-4 leukemia, 2.05% (active).

Regarding `CN=S(=O)(NC(=O)c1ccc(Cl)cc1Cl)c1ccc(Br)s1` (stereo not drawn), the growth in the assay on HCT-15 colon was 99.9%; in the assay on HT29 colon, 112%; in the assay on SNB-75 CNS, 73.4%; in the assay with SNB-19 CNS it was 103%; in the assay on U251 CNS it was 89.3%; in the assay with PC-3 prostate, 79.2%. The growth with SK-MEL-5 melanoma is 95.3%; in the assay on UACC-62 melanoma it was 99.9%; in the assay on LOX IMVI melanoma, 105%; with SK-MEL-28 melanoma, 102%; with SK-MEL-2 melanoma, 108%; in the assay with SN12C renal, 105%. The growth in the assay with UO-31 renal is 89.4%; in the assay with TK-10 renal, 106%; in the assay on ACHN renal, 102%; in the assay on A498 renal, 67.8%; in the assay on CCRF-CEM leukemia, 96.8%; in the assay on MOLT-4 leukemia, 93.3%.

Regarding `N#Cc1ccc(NC(=O)c2ccc3cccnc3c2O)cc1`, the growth in the assay on HCT-15 colon is 31.4%; in the assay on HT29 colon, 30.7%; in the assay on SNB-75 CNS it was 43.8%; in the assay on SNB-19 CNS it was 23.6%; in the assay on U251 CNS, 14.6%; in the assay on PC-3 prostate it was 45.9%. The growth is 14.4% in the assay on SK-MEL-5 melanoma; 9.43% (active) in the assay with UACC-62 melanoma; 21.9% with LOX IMVI melanoma; 34.5% in the assay on SK-MEL-28 melanoma; 41.3% in the assay with SK-MEL-2 melanoma; 33.7% with SN12C renal. Also, the growth in the assay on UO-31 renal is 18.4%; with TK-10 renal it was 34%; with ACHN renal, 14.7%; in the assay on CAKI-1 renal it was -12.5% (active); in the assay with CCRF-CEM leukemia, 23.8%; in the assay with MOLT-4 leukemia, 12.7%.

Take `COc1cc(OC)c(C(=O)/C=C/c2ccc(C#N)cc2)c(OC)c1`: the growth in the assay on HCT-15 colon is 9.66% (active); in the assay with HT29 colon it was 3.67% (active); with SNB-75 CNS, 14.1%; with SNB-19 CNS, 16.7%; in the assay with U251 CNS it was 12.6%; in the assay on PC-3 prostate, 37.4%. Moreover, the growth with SK-MEL-5 melanoma was 8.04% (active); in the assay on UACC-62 melanoma it was 26.5%; in the assay with LOX IMVI melanoma, 6.31% (active); in the assay with SK-MEL-28 melanoma, 39.2%; with SK-MEL-2 melanoma, -11% (active); with SN12C renal it was 19.6%. For the same compound, the growth was 32.4% in the assay with UO-31 renal; 19.1% with TK-10 renal; 17.5% with ACHN renal; 18.5% with CAKI-1 renal; 7.44% (active) with CCRF-CEM leukemia; 14.3% in the assay with MOLT-4 leukemia.

In the case of `N=C(N)c1ccc(-c2ccc(-c3ccc(Cl)cc3)o2)nc1`, the growth in the assay on HCT-15 colon was -75.1% (active); in the assay on HT29 colon it was -92.9% (active); with SNB-75 CNS, -97.8% (active); in the assay on SNB-19 CNS it was -87.2% (active); in the assay on U251 CNS, -98.1% (active); in the assay with PC-3 prostate, -90% (active). For the same compound, the growth in the assay on SK-MEL-5 melanoma is -98.8% (active); in the assay with UACC-62 melanoma it was -96.8% (active); in the assay on LOX IMVI melanoma it was -90.4% (active); in the assay on SK-MEL-28 melanoma it was -94.2% (active); in the assay on SK-MEL-2 melanoma, -90.7% (active); in the assay on SN12C renal it was -80.7% (active). The growth is -85.8% (active) in the assay on UO-31 renal; -95.1% (active) in the assay with TK-10 renal; -91.5% (active) with ACHN renal; -85.5% (active) in the assay on CAKI-1 renal; -57.5% (active) in the assay on CCRF-CEM leukemia; 102% with MOLT-4 leukemia.

Regarding `C=CCOc1cccc(/C=C/C(=O)c2sc(Nc3cccnc3)nc2C)c1`, the growth with HCT-15 colon was 33.5%; in the assay with HT29 colon, 16.8%; with SNB-75 CNS it was 2.22% (active); with SNB-19 CNS, 57.7%; with U251 CNS it was 50.7%; in the assay with PC-3 prostate it was 44.6%. Also, the growth with SK-MEL-5 melanoma is 74.9%; in the assay with UACC-62 melanoma it was 59.9%; in the assay with LOX IMVI melanoma it was 32.9%; in the assay with SK-MEL-28 melanoma, 87.1%; in the assay on SK-MEL-2 melanoma, 84.4%; with SN12C renal, 40.9%. Besides, the growth was 47.7% in the assay with UO-31 renal; 113% in the assay with TK-10 renal; 54.3% in the assay on ACHN renal; 81% in the assay with CAKI-1 renal; 15.2% with CCRF-CEM leukemia; 76.3% in the assay with MOLT-4 leukemia.

Take `Cc1ccc(S(=O)(=O)OC2COCOC2C(OS(=O)(=O)c2ccc(C)cc2)C2OCOCC2OS(=O)(=O)c2ccc(C)cc2)cc1` (stereo not drawn): the growth with HCT-15 colon was 107%; in the assay on HT29 colon, 98.7%; in the assay with SNB-75 CNS, 115%; with SNB-19 CNS, 108%; with U251 CNS, 102%; with PC-3 prostate it was 97.6%. Further, the growth with SK-MEL-5 melanoma was 99.9%; in the assay on UACC-62 melanoma it was 98.3%; with LOX IMVI melanoma, 103%; in the assay on SK-MEL-28 melanoma, 118%; with SK-MEL-2 melanoma, 104%; with SN12C renal, 91.3%. In addition, the growth was 95.8% in the assay on UO-31 renal; 101% in the assay with TK-10 renal; 105% in the assay on ACHN renal; 105% with CAKI-1 renal; 100% in the assay with CCRF-CEM leukemia; 90.1% in the assay with MOLT-4 leukemia.
